High-throughput results as filed in PubChem.
Pf growth 96h = P. falciparum growth inhibition at 96 hours; P. falciparum luciferase reporter growth, 96 h; Potency, µM (series often up to 28.7 µM), for inactives: top-dose activity change, negative = inhibition, actives largely listed as inhibitors; 320,000 tested, 6.9% active; AID 504834; further: potency means the concentration at half of the fitted maximal effect; on the % scale 0 is the no-effect control and ±100 the full control effect
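Two parasite generations (96 h, 37 C, 5% CO2) of compound exposure in infected erythrocytes (0.05% parasitemia, 2% hematocrit). Luciferase-reporter P. falciparum; decreased luminescence indicates inhibited growth, aimed at apicoplast-acting delayed death.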
Shiga inhibitor = inhibitors of Shiga toxin in Vero cells; Vero cells, Shiga toxin protein synthesis inhibition reporter; inhibition, % at 38.7 µM; 290,000 tested, 9.2% active; AID 2315; in the data active means inhibition mostly above about 28%, no sharp cut-off; inactive means mostly below about 43%; further: 0% is about no effect
NS1 inh = blocks influenza NS1 protein function; Potency, µM (top dose mostly 46.1 µM), for inactives: at the highest dose activity, positive = more growth; 270,000 tested, 0.4% active; AID 2326; calls by dose curve; further: potency means the concentration at half of the fitted maximal effect; actives are rising curves; nearly all actives have a fitted effect of over 50% in size
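Read-out: OD600 growth recovery of NS1-expressing budding yeast. Cells grown overnight at 30C in -URA glucose medium, washed, resuspended and diluted 1:100 in 2% galactose assay medium, pH 6.0. Same strain lacking NS1 served as positive control.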
FBPA Giardia inh = blocks Giardia fructose-bisphosphate aldolase activity; Potency, µM (series often up to 59.6 µM), for inactives: at the highest dose activity, negative = inhibition, actives largely listed as inhibitors; 290,000 tested, 0.71% active; A8B2U2; purified Giardia FBPA; AID 2451; further: potency means the concentration at half of the fitted maximal effect; on the % scale 0 is the no-effect control and ±100 the full control effect; nearly all actives have a fitted effect of over 55% in size
Target sequence (A8B2U2 whole entry, looked up): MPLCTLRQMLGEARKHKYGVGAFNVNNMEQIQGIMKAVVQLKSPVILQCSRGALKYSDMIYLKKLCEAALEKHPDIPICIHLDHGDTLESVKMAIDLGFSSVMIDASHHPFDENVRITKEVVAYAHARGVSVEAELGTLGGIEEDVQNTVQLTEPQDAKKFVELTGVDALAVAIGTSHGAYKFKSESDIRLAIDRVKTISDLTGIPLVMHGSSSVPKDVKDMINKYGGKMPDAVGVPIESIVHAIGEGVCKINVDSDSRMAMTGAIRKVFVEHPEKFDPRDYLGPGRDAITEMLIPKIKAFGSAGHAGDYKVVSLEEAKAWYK
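Giardia FBPA (40 nM reagent) was preincubated 10 min at RT with compound (up to 57.5 uM final), then substrate plus GAPDH/TPI/NAD/arsenate coupling system with diaphorase/resazurin was added; resorufin fluorescence (525/598 nm) was read after 20 min.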
CHX counter = counter-screen hit for Shiga toxin inhibitors, cycloheximide; cell reporter, cycloheximide protein synthesis inhibition counterscreen; max response, %; 300,000 tested, 12% active; AID 2314; in the data active means max response mostly above about 13%, no sharp cut-off; inactive means mostly below about 14%; further: read at 38.3 µM for the half of the compounds with a filed dose; 0% is about no effect
Pf growth 48h = P. falciparum growth inhibition at 48 hours (one generation) | Potency, µM (titrated, usually from 28.7 µM), inactives show at the highest dose activity change, negative = inhibition, hits mostly inhibitors | AID 504832 | 310,000 tested, 5.9% active | P. falciparum luciferase growth in erythrocytes, 48 h; further: potency means the concentration at half of the fitted maximal effect; on the % scale 0 is the no-effect control and ±100 the full control effect
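Parasite viability was followed by luminescence of a genomically integrated firefly luciferase. Cultures held 0.1% parasitemia at 2% hematocrit (final), incubated under 5% CO2 at 37 C.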
The depositor's hits bear a star; ? = inconclusive; / = no result given; [ ] = another dose, or the depositor's remark. The list is not random: actives were taken first. Their share in the collection is about 21%. Unless noted, the call rests on the fitted dose curve; in most records, active means well fitted curve in the direction sought with a large enough effect; inconclusive means small, poorly fitted or top-dose-only effect, or another doubt; inactive means no such curve, though single readings can be large; an effect the other way counts as inactive or inconclusive.

SMILES	Pf growth 96h	Shiga inhibitor	NS1 inh	FBPA Giardia inh	CHX counter	Pf growth 48h
CC(=O)OCC(NC(=O)C1CCCN1C(=O)OC(C)(C)C)C1OC(n2ccc(=O)[nH]c2=O)C(OC(C)=O)C1OC(C)=O (configuration not stated)	/	-2	/	5%	-1	/
O=S1(=O)CC(O)C(Nc2ccc(Cl)cc2)C1 (configuration not stated)	3.7µM*	-5	-2%	-4%	1	10%
CN1CCN(c2nc(N(C)C)oc(=O)c2C#N)CC1	0.0037µM*	-16	5%	2%	-3	-13%
O=c1c(O)c(-c2ccc(O)c(O)c2)oc2ccccc12	/	/	/	-27%	/	/
CSc1nnc(Cc2sc(-c3ccccc3)nc2-c2ccccc2)o1	0%	-12	0%	-1%	11	/
O=c1c2ccccc2[nH]c(=S)n1Cc1ccccc1	?	/	21%	0%	-1	0%
Nc1n[nH]c(N)c1N=Nc1cccc(F)c1	-14%	34*	10%	0%	16	14%
Cc1ccccc1NC(=O)CCN1CCN(C)CC1	?	-6	-3%	13%	1	15%
CN1CCN(c2ncc3nc(-c4ccc(F)cc4)c(=O)n(C4CC4)c3n2)CC1	/	/	/	-28%	/	/
COc1ccc(CNC(=O)C2CCN(C(=O)[C@@H]3Cc4ccccc4CN3)CC2)cc1	73%	24	19%	-28%	-7	6%
CC(C)(C)C(=O)CSc1nc2ncc(Br)cc2[nH]1	-5%	4	-22%	-13%	36*	?
CS(=O)(=O)NN1C(=O)c2ccccc2NC1c1ccccc1 (configuration not stated)	?	34*	/	4%	25*	8%
COCCCN(CC(=O)Nc1ccc(N2CCOCC2)cc1)S(=O)(=O)c1ccc(Cl)cc1	-7%	-11	/	-4%	-2	0%
CCOC(=O)c1ccc(N2C(=O)CC(NC3CCN(C(=O)c4cccc(Cl)c4)CC3)C2=O)cc1 (configuration not stated)	125%	-3	-32%	-8%	0	?
CC(C)(C)c1csc(NC(=O)Nc2ccccc2)n1	19%	72*	/	-15%	51*	13%
CC(C)Cn1c(N)c(C(=O)CSc2nc3ccccc3c(=O)n2CCCN2CCOCC2)c(=O)n(C)c1=O	17%	-11	/	5%	-2	-3%
COC(=O)c1c(NC(=O)Nc2ccc(Cl)cc2)sc(C)c1C	/	-9	-4%	3%	10	8%
Cc1ccc(-c2csc(C3=C(O)CN(NC(=O)c4ccc([N+](=O)[O-])cc4)C3=N)n2)cc1	10%	-1	8%	2%	-2	17%
CCn1cc(C(=O)NCCc2ccccc2)c(=O)c2cc(S(=O)(=O)N(C)C)ccc21	13µM*	-6	2%	17%	4	?
COc1ccc(-c2cc(=O)c3c(O)cc(O)c(-c4cc(-c5cc(=O)c6c(O)cc(O)cc6o5)ccc4OC)c3o2)cc1	/	/	/	1%	/	/
O=C(CSc1nnc(-c2cccnc2)n1Cc1ccccc1)N1CCOCC1	1.9µM*	-10	-5%	-1%	2	18%
CCOC(=O)N1CCN(c2nc(-c3ccc(OC)cc3)no2)CC1	21%	62*	-14%	0%	26*	0%
COc1cc(C(=O)NCC2(c3ccccc3)CCCC2)cc(OC)c1OC	?	2	-6%	14%	-3	?
Cc1ccccc1/C=C/c1nc2ccccc2c(=O)n1CCc1ccccc1	-5%	-2	4%	5%	-3	13µM*
CCOc1cccc(-c2cc(C(=O)Nc3ccon3)c3ccccc3n2)c1	-18%	-4	0%	-8%	-3	2.1µM*
